Laboratory results as given in PubChem BioAssay (NCATS).
Results filed as inconclusive are left out. Activity calls are given as the source filed them.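 Rule for the calls, unless noted: active = compounds whose dose series gives a full or clear partial fitted curve of increased nuclear translocation; inconclusive = weak partial curve or effect only at the top dose; inactive = no dose-dependent translocation response.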

Columns and labels:
[1] = molecular target: Glucocorticoid receptor (Homo sapiens) (UniProt P04150); assay: GR-GFP Redistribution (AID 450); note: potency is the fitted concentration of half-maximal effect
[2] = molecular target: Glucocorticoid receptor (Homo sapiens) (UniProt P04150); assay: GR-EFC Redistribution (AID 451; calls by dose curve; note: potency is the fitted concentration of half-maximal effect); conditions: CHO-K1 GR-EFC translocation, beta-gal luminescence, 2 h
Outline: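 CHO-K1 cells expressing nuclear EA and GR-ED fragments of b-gal; compounds titrated up to 46 uM final, 2 h at 37 C. GR nuclear translocation read as complemented b-gal luminescence after 1 h RT detection.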

[3] = molecular target: Mitogen-activated protein kinase 10 (Mus musculus) (UniProt Q61831); assay: JNK3 AlphaScreen Assay (AID 530; active = well fitted curve in either direction with a large enough effect, not every such curve was filed as active;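 note: kinase came from lysate of stimulated human HepG2 cells; signal reports phosphorylation of biotinylated GST-cJun 1-79 at Ser73 with 10 µM ATP; series mostly up to about 57 µM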)
Outline: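 Activity was read by AlphaScreen after JNK3-containing HepG2 lysate (cytokine pre-activated) phosphorylated biotinylated GST-cJun with 10 uM ATP at room temperature. Phospho-Ser73 cJun antibody with Protein-A acceptor beads provided detection.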

[4] = molecular target: 3',5'-cyclic-AMP phosphodiesterase 4B (Homo sapiens) (UniProt Q07343); assay: qHTS Assay for Inhibitors of PDE-IV (AID 607; active = well fitted activation curve with a large enough effect in the main read-out, with a control signal flat, not every such curve was filed as active)
Outline: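 Cell-based read-out of cAMP via a modified cyclic nucleotide-gated channel and membrane potential dye (535/590 nm) in HEK293 cells expressing PDE4 endogenously. Compounds tested up to 22.9 uM final; 100 uM RO 20-1724 reference.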

[5] = molecular target: Cytochrome P450 2C9 (Homo sapiens) (UniProt P11712); assay: qHTS Assay for Inhibitors and Substrates of Cytochrome P450 2C9 (AID 883; active = well fitted curve in the direction sought with a large enough effect; an effect the other way counts as inactive or inconclusive; note: nearly all actives have a fitted effect of over 60% in size; note: potency is the fitted concentration of half-maximal effect)
Outline: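 Signal: luciferase luminescence reporting luciferin produced by CYP2C9. Conditions: 10nM enzyme, Luciferin-H 100uM at KM, 25mM KPO4, 37C, 60 min NADPH-driven reaction. Reference: 57uM sulphaphenazole as 100% inhibition.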

[6] = molecular target: Cytochrome P450 3A4 (Homo sapiens) (UniProt P08684); assay: qHTS Assay for Activators of Cytochrome P450 3A4 (AID 885; active = well fitted curve in the direction sought with a large enough effect; an effect the other way counts as inactive or inconclusive; note: nearly all actives have a fitted effect of over 65% in size)
Outline: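 Luminescent readout of luciferin formed from 25 uM Luciferin-PPXE (KM level) by 20 nM CYP3A4 in 200 mM KPO4, with 60 min NADPH-driven reaction at room temperature after 10 min compound exposure. Ketoconazole (57 uM) defined 100% inhibition.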

[7] = molecular target: Cytochrome P450 2D6 (Homo sapiens) (UniProt P10635); assay: qHTS Assay for Inhibitors and Substrates of Cytochrome P450 2D6 (AID 891; active = well fitted curve in the direction sought with a large enough effect; an effect the other way counts as inactive or inconclusive;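 note: luciferin methyl ether substrate demethylated by CYP2D6 with NADPH regeneration; nearly all actives have a fitted effect of over 60% in size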)
Outline: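 Luminescent read-out of luciferin formed by 5 nM human CYP2D6 demethylating 30 uM Luciferin-ME EGE (Km level) over 60 min at room temperature after NADPH regeneration addition. Data normalized to full inhibition by 1.43 uM quinidine.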

[8] = molecular target: DNA dC->dU-editing enzyme APOBEC-3G (Homo sapiens) (UniProt Q9HC16); assay: qHTS for inhibitors of Vif-A3G interactions: Validation (AID 588379; active = well fitted curve in the direction sought with a large enough effect; an effect the other way counts as inactive or inconclusive)
Outline: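 Yellow fluorescence (Ex 488, Em 500-530) of Vif-coexpressing HeLa A3G-eYFP cells, scanned by Acumen cytometer, reports blocked A3G degradation. Cells plated at 700/well overnight at 37 deg C before compound addition, then a further overnight compound incubation at 37 deg C.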

[9] = molecular target: Cytochrome P450 2C19 (Homo sapiens) (UniProt P33261); assay: qHTS Assay for Inhibitors and Substrates of Cytochrome P450 2C19 (AID 899; active = well fitted curve in the direction sought with a large enough effect; an effect the other way counts as inactive or inconclusive; note: nearly all actives have a fitted effect of over 60% in size)
Outline: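 Signal comes from luciferase acting on luciferin released by CYP2C19-mediated hydroxylation of Luciferin-H EGE, 10uM (KM). Assay mix: 5nM enzyme, 50mM KPO4; 60 min at 37C with NADPH regeneration. Data normalized against 57uM ketoconazole.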

Measured: Potency

Sequence of Glucocorticoid receptor (Homo sapiens) (P04150 whole entry, looked up, the tested form may be a part): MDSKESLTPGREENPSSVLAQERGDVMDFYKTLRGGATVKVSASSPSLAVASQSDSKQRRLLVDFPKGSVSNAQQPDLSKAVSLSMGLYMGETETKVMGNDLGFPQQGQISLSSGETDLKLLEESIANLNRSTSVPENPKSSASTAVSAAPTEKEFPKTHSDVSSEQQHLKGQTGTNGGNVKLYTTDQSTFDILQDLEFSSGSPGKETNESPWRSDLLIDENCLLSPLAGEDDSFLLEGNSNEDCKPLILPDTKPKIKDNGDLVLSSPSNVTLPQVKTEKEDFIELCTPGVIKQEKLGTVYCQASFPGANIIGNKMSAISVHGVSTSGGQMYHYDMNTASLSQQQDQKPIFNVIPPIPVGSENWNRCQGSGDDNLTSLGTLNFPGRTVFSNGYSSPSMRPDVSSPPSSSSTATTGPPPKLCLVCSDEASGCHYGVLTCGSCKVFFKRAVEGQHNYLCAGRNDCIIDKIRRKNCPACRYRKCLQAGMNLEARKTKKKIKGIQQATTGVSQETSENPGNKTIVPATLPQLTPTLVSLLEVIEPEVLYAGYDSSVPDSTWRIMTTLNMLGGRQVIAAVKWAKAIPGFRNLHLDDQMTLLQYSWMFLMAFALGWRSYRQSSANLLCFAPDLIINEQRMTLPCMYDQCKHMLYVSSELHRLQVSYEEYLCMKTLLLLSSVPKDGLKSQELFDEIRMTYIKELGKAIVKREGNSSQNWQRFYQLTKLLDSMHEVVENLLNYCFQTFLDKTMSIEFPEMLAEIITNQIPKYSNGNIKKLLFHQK
Sequence of 3',5'-cyclic-AMP phosphodiesterase 4B (Homo sapiens) (Q07343 whole entry, looked up): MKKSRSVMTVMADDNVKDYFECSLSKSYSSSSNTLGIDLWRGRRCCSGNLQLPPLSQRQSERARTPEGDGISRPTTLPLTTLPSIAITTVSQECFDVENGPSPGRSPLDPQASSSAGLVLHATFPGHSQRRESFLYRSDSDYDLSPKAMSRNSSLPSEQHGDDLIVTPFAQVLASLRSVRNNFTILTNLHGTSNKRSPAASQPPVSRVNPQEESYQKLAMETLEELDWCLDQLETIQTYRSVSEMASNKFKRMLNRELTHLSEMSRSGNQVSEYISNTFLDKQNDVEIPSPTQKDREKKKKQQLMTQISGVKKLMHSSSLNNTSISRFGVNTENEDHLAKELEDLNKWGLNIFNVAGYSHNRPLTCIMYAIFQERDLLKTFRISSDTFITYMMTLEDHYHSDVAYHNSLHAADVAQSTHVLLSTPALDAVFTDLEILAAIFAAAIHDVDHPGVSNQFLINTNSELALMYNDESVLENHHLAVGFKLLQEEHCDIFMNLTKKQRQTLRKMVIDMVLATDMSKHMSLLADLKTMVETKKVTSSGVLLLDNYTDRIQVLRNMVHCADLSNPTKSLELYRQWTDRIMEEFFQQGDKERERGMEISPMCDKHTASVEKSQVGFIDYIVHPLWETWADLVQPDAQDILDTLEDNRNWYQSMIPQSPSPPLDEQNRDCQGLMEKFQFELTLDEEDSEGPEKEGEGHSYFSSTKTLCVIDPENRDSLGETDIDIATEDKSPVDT
Sequence of Cytochrome P450 2D6 (Homo sapiens) (P10635 whole entry, looked up): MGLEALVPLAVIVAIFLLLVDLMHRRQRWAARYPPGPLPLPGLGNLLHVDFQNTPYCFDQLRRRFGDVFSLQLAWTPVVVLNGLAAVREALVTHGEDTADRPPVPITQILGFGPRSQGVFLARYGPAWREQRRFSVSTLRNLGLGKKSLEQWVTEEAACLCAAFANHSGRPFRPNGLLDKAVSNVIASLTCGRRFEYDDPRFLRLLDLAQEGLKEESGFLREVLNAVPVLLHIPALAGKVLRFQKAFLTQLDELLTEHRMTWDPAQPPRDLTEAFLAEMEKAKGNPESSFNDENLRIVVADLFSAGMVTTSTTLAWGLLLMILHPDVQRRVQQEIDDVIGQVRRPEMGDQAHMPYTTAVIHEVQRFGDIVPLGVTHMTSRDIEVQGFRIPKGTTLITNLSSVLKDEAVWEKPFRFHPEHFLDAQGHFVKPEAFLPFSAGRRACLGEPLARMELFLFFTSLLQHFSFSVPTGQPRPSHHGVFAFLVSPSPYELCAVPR
Sequence of Cytochrome P450 2C9 (Homo sapiens) (P11712 whole entry, looked up): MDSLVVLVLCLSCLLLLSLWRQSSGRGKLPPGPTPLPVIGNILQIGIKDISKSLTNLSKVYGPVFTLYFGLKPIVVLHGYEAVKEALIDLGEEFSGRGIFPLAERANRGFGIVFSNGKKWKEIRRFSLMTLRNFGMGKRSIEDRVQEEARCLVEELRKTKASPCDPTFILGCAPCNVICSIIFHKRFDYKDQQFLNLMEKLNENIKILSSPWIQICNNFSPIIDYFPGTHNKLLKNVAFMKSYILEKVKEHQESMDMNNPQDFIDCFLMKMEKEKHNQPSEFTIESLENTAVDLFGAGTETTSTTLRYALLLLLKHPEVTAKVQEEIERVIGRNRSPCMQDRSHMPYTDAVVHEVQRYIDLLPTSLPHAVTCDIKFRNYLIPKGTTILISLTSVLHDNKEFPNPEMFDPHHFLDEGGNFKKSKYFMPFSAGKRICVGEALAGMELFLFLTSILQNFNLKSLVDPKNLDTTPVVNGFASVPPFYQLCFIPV
Sequence of Cytochrome P450 2C19 (Homo sapiens) (P33261 whole entry, looked up): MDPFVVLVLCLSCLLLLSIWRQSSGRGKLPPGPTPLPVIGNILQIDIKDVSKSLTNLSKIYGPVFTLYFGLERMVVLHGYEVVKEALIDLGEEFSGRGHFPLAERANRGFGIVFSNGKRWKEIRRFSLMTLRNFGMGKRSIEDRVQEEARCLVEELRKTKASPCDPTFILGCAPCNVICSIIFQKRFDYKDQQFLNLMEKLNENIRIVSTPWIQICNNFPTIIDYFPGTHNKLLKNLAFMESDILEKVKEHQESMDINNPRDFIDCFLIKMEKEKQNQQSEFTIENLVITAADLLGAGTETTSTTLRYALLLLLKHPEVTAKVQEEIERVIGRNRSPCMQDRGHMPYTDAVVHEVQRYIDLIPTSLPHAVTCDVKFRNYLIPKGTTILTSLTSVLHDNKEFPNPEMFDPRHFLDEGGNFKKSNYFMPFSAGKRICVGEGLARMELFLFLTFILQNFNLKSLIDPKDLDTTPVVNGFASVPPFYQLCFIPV
Sequence of Cytochrome P450 3A4 (Homo sapiens) (P08684 whole entry, looked up): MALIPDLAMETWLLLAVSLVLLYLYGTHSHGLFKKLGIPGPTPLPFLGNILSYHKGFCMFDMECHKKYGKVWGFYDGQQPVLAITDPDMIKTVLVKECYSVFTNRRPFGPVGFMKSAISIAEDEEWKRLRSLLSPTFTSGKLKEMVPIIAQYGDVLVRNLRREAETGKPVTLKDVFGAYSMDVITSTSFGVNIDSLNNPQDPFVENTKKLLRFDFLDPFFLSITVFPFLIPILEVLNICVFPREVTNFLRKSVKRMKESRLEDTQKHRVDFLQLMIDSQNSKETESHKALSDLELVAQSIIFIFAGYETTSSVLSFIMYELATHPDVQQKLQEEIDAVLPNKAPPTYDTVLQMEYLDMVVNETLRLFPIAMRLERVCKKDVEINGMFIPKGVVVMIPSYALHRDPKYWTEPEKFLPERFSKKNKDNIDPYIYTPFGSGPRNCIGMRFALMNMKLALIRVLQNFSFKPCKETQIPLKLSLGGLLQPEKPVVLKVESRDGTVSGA
Sequence of DNA dC->dU-editing enzyme APOBEC-3G (Homo sapiens) (Q9HC16 whole entry, looked up): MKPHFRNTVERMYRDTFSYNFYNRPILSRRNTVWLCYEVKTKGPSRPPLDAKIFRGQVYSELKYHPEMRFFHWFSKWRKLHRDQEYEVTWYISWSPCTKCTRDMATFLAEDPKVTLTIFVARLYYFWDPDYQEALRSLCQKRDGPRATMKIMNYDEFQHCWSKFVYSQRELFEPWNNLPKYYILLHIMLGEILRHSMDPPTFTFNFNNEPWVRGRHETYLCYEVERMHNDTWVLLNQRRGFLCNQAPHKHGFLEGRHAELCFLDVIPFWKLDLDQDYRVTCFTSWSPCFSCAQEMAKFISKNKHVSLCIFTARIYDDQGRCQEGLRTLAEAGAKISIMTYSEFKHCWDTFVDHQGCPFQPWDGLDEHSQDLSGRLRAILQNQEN

Cc1oc2cc(O)ccc2c(=O)c1-c1cnn(-c2ccccc2)c1
inactive: [1] > 20.6 µM

O=C(O)CCCC[C@@H]1SC[C@H]2NC(=O)N[C@H]12
inactive: [1] > 46 µM | [2] > 46 µM

C=C1C[C@@]23C[C@]1(O)CC[C@@H]2[C@]12C=C[C@@H](O)[C@@](C)(C(=O)O1)[C@@H]2[C@@H]3C(=O)O
inactive: [1] > 46 µM | [2] > 46 µM | [3]

N#Cc1nc(-c2cccs2)oc1NCc1ccc2c(c1)OCO2
inactive: [1] > 20.6 µM

C=CCn1c(SCC(=O)c2ccc(NS(=O)(=O)c3ccccc3)cc2)nnc1-c1cccs1
inactive: [1] > 20.6 µM

COc1cc([C@@H]2Oc3cc([C@H]4Oc5cc(O)cc(O)c5C(=O)[C@H]4O)ccc3O[C@H]2CO)ccc1O
active: [5] 2.51 µM
inactive: [1] > 46 µM | [2] > 46 µM | [3] | [4] | [6] | [7] | [8]

CN1C[C@H](C(=O)N[C@]2(C)O[C@@]3(O)[C@H]4CCCN4C(=O)[C@@H](Cc4ccccc4)N3C2=O)C[C@H]2c3cccc4[nH]cc(c34)C[C@@H]21
inactive: [1] > 46 µM | [2] > 46 µM | [3] | [4]

O=c1ccn([C@H]2O[C@H](CO)[C@@H](O)[C@@H]2O)c(=O)[nH]1
inactive: [1] > 46 µM | [3] | [4] | [5] | [7] | [9]

C[C@@H]1C(=O)O[C@H]2[C@@H](O)[C@@]34[C@H]5C[C@H](C(C)(C)C)[C@@]36[C@H](OC(=O)[C@@H]6O)O[C@@]4(C(=O)O5)[C@@]12O
inactive: [1] > 46 µM | [2] > 46 µM | [3] | [4]

N#CC1=C(N)NC(SCc2ccc(Cl)cc2)=C(C#N)C12CCCCC2
inactive: [1] > 20.6 µM

Cc1c(C(=O)O)c(O)cc2c1C(=O)c1c(O)c([C@@H]3O[C@H](CO)[C@@H](O)[C@H](O)[C@@H]3O)c(O)c(O)c1C2=O
inactive: [1] > 46 µM | [2] > 46 µM | [3] | [5] | [7] | [9]
